# Bioassay records from PubChem.
# RGS4 inhibitor: human RGS4 inhibition; P49798; Transcreener GDP fluorescence polarization, RGS4-accelerated GTP hydrolysis; Potency, µM (series often up to 114 µM), for inactives: at the top dose activity change, negative = inhibition, usual class: inhibitors; hit rate 0.039% among 390,000; also: potency is read from the fitted curve at half-maximal effect; % is scaled to controls: 0 for no effect and ±100 for the full control effect; nearly all actives have a fitted effect of over 75% in size
#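 MLSMR compounds (23 nl, pin-transferred) preincubated 10 min at room temperature with a 500nM (2x) first reagent, then RGS4 at 900nM (2x) plus Transcreener GDP mix added; fluorescence polarization (620/688 nm) read before and after 90 min at 30 °C.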
# pAkt inh: inhibitors of Akt phosphorylation. hit rate 0.32% among 360,000. Neuro2A IGF-stimulated pAkt S473 HTRF, 20 min; stronger effect = lower value. activity change, % for hits at 50 µM; in the data active = activity change below about -80%; inconclusive = mostly about -51% to -80%; also: % is scaled to controls: 0 for no effect and ±100 for the full control effect
#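 Neuro2A cells (4,500/well, DMEM with 0.5% FBS) were treated with compound at a single 50 µM final concentration, stimulated with 6 nM IGF for 20 min at 37 °C, and lysed. Phospho-Akt Ser473 was read by HTRF as 665/615 ratio ×10^4.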
# CtBP-E1A blk: blocks the CtBP interaction with E1A. activity change, % (no concentration beside the values). hit rate 0.49% among 340,000. AlphaScreen GST-E1A/His-CtBP binding, 1536-well; stronger effect = lower value; in the data active = activity change below about -65%; inconclusive = mostly about -30% to -63%; also: % is scaled to controls: 0 for no effect and ±100 for the full control effect
#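 Steps: dispense buffer (Tris pH 8.0, NaCl 300 mM, TCEP 1 mM, BSA, Tween 20); add 5X protein mix (GST-E1A, His-CtBP, 125 nM each); pin 23 nL compound; 2 h at 37 °C, dark; add 5X beads (50 ug/mL); 1 h; read.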
# Glioma ERSR ind: ER stress response induction in glioma | U87-MG GRP78 promoter luciferase reporter, 16 h | Potency, µM, for the others: at the highest dose activation, hits mostly activators | hit rate 0.02% among 420,000; also: potency is read from the fitted curve at half-maximal effect; series mostly up to about 76 µM; % of control where 0% means no effect; nearly all actives have a fitted effect of over 35% in size
#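 Stably transfected U87-MG human glioma cells carrying a GRP78-based luminescent sensor were seeded at 1000 cells/well, pin-dosed with compounds and incubated 16 h. Luciferase reagent was then added, and end-point luminescence was read after 10 min at room temperature.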
# Six1-Eya2 inh: inhibitors of human Six1/Eya2 interaction. Q15475+O00167. AlphaScreen GST-Six1/His-Eya2 binding, biochemical; stronger effect = lower value. activity change, % (concentration not given with the values). hit rate 0.56% among 360,000. AID 651725; in the data active = activity change below about -65%; inconclusive = mostly about -30% to -63%; also: % is scaled to controls: 0 for no effect and ±100 for the full control effect
# Target sequence (O00167 whole entry, looked up): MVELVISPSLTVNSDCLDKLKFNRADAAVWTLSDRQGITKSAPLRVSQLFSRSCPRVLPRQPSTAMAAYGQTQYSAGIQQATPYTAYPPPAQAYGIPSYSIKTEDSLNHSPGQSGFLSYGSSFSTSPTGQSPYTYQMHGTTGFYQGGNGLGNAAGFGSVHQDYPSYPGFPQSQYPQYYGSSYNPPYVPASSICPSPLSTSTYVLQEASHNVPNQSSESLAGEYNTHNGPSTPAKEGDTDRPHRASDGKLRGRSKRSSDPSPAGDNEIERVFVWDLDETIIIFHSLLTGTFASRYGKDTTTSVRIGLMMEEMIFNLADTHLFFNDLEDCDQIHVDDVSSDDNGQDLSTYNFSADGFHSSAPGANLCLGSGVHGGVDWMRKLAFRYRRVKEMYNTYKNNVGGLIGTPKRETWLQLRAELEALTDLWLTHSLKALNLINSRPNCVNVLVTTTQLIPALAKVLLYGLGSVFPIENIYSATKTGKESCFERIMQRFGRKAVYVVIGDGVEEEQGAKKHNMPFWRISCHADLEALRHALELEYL
# Target sequence (Q15475 whole entry, looked up): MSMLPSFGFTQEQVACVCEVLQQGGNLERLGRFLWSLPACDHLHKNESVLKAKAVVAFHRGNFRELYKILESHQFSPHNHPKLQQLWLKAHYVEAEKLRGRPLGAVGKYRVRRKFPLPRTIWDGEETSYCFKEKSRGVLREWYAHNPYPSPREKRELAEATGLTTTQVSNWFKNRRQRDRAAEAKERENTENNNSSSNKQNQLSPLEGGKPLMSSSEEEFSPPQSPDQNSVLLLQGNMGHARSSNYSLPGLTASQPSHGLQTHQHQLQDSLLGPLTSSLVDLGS
#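 Compounds are tested against tagged Six1 and Eya2 proteins bridged by glutathione donor and nickel acceptor beads; after a one-hour incubation at 37 °C without light, AlphaScreen emission is recorded.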
# * marks the source's active call; other numbers are inactive results; i = inactive; ? = inconclusive; / = no result given; [ ] = remark or other dose. Compounds with a hit are over-represented: about 0.88% of the library has one in this group of screens. Unless noted, calls follow the shape of the dose curve; as a rule, active = well fitted curve in the direction sought with a large enough effect; inconclusive = small, poorly fitted or top-dose-only effect, or another doubt; inactive = no such curve, though single readings can be large; an effect the other way counts as inactive or inconclusive.
SMILES,RGS4 inhibitor,pAkt inh,CtBP-E1A blk,Glioma ERSR ind,Six1-Eya2 inh
CSc1cc(/C=N/O)c(SC)s1,18.3%,-116.3%*,-1.5,-2.0%,-2.1
S=c1[nH]nc(-c2ccccn2)n1/N=C/c1ccc(Cl)c(Cl)c1,?,i,?,0.1%,?
O=C(NCC1(N2CCCCC2)CCCCC1)c1ccc(-n2cc(NC(=O)c3cccnc3)cn2)cc1,/,/,/,-6.9%,/
COc1cc(=O)n2c(c1C(=O)NCc1ccco1)CCN(Cc1c(F)cccc1F)CC2,/,/,/,-3.1%,/
O=C(Nc1cccc(-c2nc3ccccc3s2)c1)c1ccc2c(c1)OCO2,-15.9%,i,9.1,3.5%,-0.4
S=c1[nH]nc(-c2ccccn2)n1/N=C/c1ccc(Br)s1,?,i,6.8,-0.5%,-77.3*
CCCOC(=O)NC(CC)COC(=O)Nc1cccc(C)c1C (stereo not given),14.1%,-115.9%*,5.0,1.4%,2.8
Cc1c(CCC(=O)O)c(=O)oc2cc3occ(-c4ccc(Cl)cc4)c3cc12,-26.4%,i,-71.0*,-0.6%,?
O=C(C[N+]1(CC(O)c2ccccc2)CCOCC1)c1ccccc1 (stereo not given),/,/,/,-2.2%,/
O=C(/C=C/c1ccc(O)cc1)OC[C@H]1O[C@@H](Oc2c(-c3ccc(O)cc3)oc3cc(O)cc(O)c3c2=O)[C@H](O)[C@@H](O)[C@@H]1O,/,/,/,2.5%,/
C[C@H](CO)N1C[C@H](C)[C@@H](CN(C)C(=O)Nc2ccccc2)Oc2ccc(NC(=O)Nc3ccc4c(c3)OCO4)cc2C1=O,-12.4%,i,-65.0*,-3.3%,?
Cc1ccc(S(=O)(=O)CC(O)CN2CCCC2=O)cc1 (stereo not given),-6.5%,-116.7%*,7.0,-4.2%,4.4
COc1ccc(N2CCC(CNC(=S)Nc3cc(C)ccc3C)C2)cc1 (stereo not given),-25.8%,i,/,-1.6%,-69.0*
O=C(/C=C/c1cc(Br)ccc1F)OCC(=O)N1CCCC1,-6.4%,i,-5.7,-1.3%,?
NC(=S)N=Nc1c(O)[nH]c2cc(F)c(F)cc12,-29.3%,i,-71.5*,-4.6%,-65.2*
O=C(N/N=C/c1cccc([N+](=O)[O-])c1)c1cccs1,-30.0%,i,1.8,6.6%,-10.4
CCOC(=O)c1ccc(C(=O)OCC)nc1,21.6%,-106.4%*,-11.5,1.4%,1.3
CC1CCc2sc(C(=O)Nc3nnc(SCc4ccc(F)cc4)s3)cc2C1 (stereo not given),-3.7%,-85.1%*,-1.6,-0.3%,5.1
COC1=C(Nc2ccc(OC)cc2)C(=O)c2ccccc2C1=O,-26.1%,i,12.3,-0.4%,-75.3*
COc1ccc(NC(=O)Nc2ccc3c(c2)C(=O)N([C@H](C)CO)C[C@H](C)[C@@H](CN(C)C(=O)Nc2ccccc2)O3)cc1,20.2%,i,-67.1*,3.0%,?
CC(=O)NC(c1ccc(C)cc1)c1cc([N+](=O)[O-])c2cccnc2c1O (stereo not given),?,i,-92.8*,-11.3%,-90.1*
CCC(=O)NC(c1ccc(C)cc1)c1cc([N+](=O)[O-])c2cccnc2c1O (stereo not given),?,i,-86.6*,-1.5%,-84.9*
CCC(C)C(N)C(=O)NC(CC(N)=O)C(=O)NC(CC(C)C)C(=O)NC(CCCCN)C(=O)NC(C)C(=O)NC(CC(C)C)C(=O)NC(C)C(=O)NC(C)C(=O)NC(CC(C)C)C(=O)NC(C)C(=O)NC(CCCCN)C(=O)NC(CCCCN)C(=O)NC(C(=O)NC(CC(C)C)C(N)=O)C(C)CC (stereo not given),/,/,/,-9.6%,/
CCOC(=O)c1cccnc1,/,/,/,-2.8%,/
Cc1cccc(C(=O)NC(=S)NNC(=O)c2cccs2)c1,?,i,-19.2,14.2%,-17.1
SMILES,RGS4 inhibitor,pAkt inh,CtBP-E1A blk,Glioma ERSR ind,Six1-Eya2 inh
Cc1nc(NCc2c(F)cccc2F)sc1-c1ccn(CCN2CCOCC2)n1,/,/,/,-2.5%,/
Cc1ccccc1Cc1c(C)nc2c(C(=O)N3CCN(Cc4ccc5c(c4)OCO5)CC3)cnn2c1C,3.9%,i,-14.3,-0.5%,-9.0
CCCNCc1cc(Cl)c(OCC)c(Cl)c1,-37.0%,i,40.7,-1.8%,29.9
C(=N\Nc1nc(N2CCOCC2)nc(N2CCOCC2)n1)/c1cccnc1,-23.2%,-81.9%*,0.7,0.2%,6.6
Cc1cc(Oc2ccc(Cl)cc2)nc(-c2ccccn2)n1,-6.8%,i,2.3,-8.4%,4.4
CC1Cc2ccccc2N1C(=O)COC(=O)/C=C/c1cccc(F)c1 (stereo not given),7.9%,i,-89.8*,-2.6%,-25.9
C[C@H](CO)N1C[C@H](C)[C@@H](CN(C)C(=O)Nc2ccc3c(c2)OCO3)Oc2ccc(NC(=O)Nc3ccc(C(F)(F)F)cc3)cc2C1=O,-3.7%,i,-10.4,2.2%,-15.4
Cc1nc2c(C(=O)NCc3ccc4c(c3)OCO4)c[nH]n2c(=O)c1Cl,36.8%,i,?,-4.2%,-25.7
